Each sequence was assayed against T1, NKX2-6 (Homo sapiens, UniProt A6NCS4 118-204, F151L) (assay: PBM; 200 nM protein, PBS). Settings: dsDNA, one strand shown.
T1 sequence: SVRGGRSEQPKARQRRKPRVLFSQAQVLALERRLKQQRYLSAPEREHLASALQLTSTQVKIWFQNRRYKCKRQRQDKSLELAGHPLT

Sequence	binding signal
AAGTGGGT	10.5 upbm affinity estimate (log intensity, higher = more binding, comparable within an allelic series)
TAAGTGCA	10.9 upbm affinity estimate (log intensity, higher = more binding, comparable within an allelic series)
CGTCGGTC	9.36 upbm affinity estimate (log intensity, higher = more binding, comparable within an allelic series)
CACACTTA	10.9 upbm affinity estimate (log intensity, higher = more binding, comparable within an allelic series)
CACTTAGG	10.8 upbm affinity estimate (log intensity, higher = more binding, comparable within an allelic series)
AAGTGCCT	10.8 upbm affinity estimate (log intensity, higher = more binding, comparable within an allelic series)
CTAAGTAC	10.5 upbm affinity estimate (log intensity, higher = more binding, comparable within an allelic series)
ACTTAAGA	10.8 upbm affinity estimate (log intensity, higher = more binding, comparable within an allelic series)
CACTTGTA	10.7 upbm affinity estimate (log intensity, higher = more binding, comparable within an allelic series)
AGCACTTG	10.6 upbm affinity estimate (log intensity, higher = more binding, comparable within an allelic series)
AAGTGGCC	10.5 upbm affinity estimate (log intensity, higher = more binding, comparable within an allelic series)
ACTAAGTG	10.6 upbm affinity estimate (log intensity, higher = more binding, comparable within an allelic series)
GCACTTAC	10.6 upbm affinity estimate (log intensity, higher = more binding, comparable within an allelic series)
GTCCCAGA	9.41 upbm affinity estimate (log intensity, higher = more binding, comparable within an allelic series)
CTAAGTGC	11 upbm affinity estimate (log intensity, higher = more binding, comparable within an allelic series)
CGTTCCGC	9.27 upbm affinity estimate (log intensity, higher = more binding, comparable within an allelic series)
CCAGCAGC	9.29 upbm affinity estimate (log intensity, higher = more binding, comparable within an allelic series)
CACTTACC	10.7 upbm affinity estimate (log intensity, higher = more binding, comparable within an allelic series)
ACACTTAG	11 upbm affinity estimate (log intensity, higher = more binding, comparable within an allelic series)

These sequences were tested against MSX2 (Homo sapiens, UniProt P35548 130-214, F161Y) (assay: PBM; 200 nM protein, PBS). Settings: dsDNA, one strand shown.
Sequence of MSX2 (P35548 130-214 F161Y): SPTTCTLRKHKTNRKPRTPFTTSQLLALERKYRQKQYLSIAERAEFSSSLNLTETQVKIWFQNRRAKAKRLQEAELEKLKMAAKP

Sequence	binding signal
ACAATTAC	13.2 upbm affinity estimate (log intensity, higher = more binding, comparable within an allelic series)
AGCCCAGG	9.66 upbm affinity estimate (log intensity, higher = more binding, comparable within an allelic series)
CCGACGCA	9.25 upbm affinity estimate (log intensity, higher = more binding, comparable within an allelic series)

Each sequence was assayed against NKX3-2 (Homo sapiens, UniProt P78367 192-278, P234S) (assay: PBM; 200 nM protein, PBS). Settings: dsDNA, one strand shown.
Sequence of NKX3-2 (Homo sapiens, UniProt P78367 192-278, P234S) (P78367 192-278 P234S): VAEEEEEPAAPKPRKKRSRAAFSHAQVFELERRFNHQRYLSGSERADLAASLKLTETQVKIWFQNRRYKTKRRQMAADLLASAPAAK

Sequence	binding signal
AAGTGGGT	12.7 upbm affinity estimate (log intensity, higher = more binding, comparable within an allelic series)
AAGTGGCG	12.7 upbm affinity estimate (log intensity, higher = more binding, comparable within an allelic series)
TAAGTGCA	12.8 upbm affinity estimate (log intensity, higher = more binding, comparable within an allelic series)
CACACTTA	12.6 upbm affinity estimate (log intensity, higher = more binding, comparable within an allelic series)
AAGTGGGC	12.8 upbm affinity estimate (log intensity, higher = more binding, comparable within an allelic series)
CACTTAGG	12.9 upbm affinity estimate (log intensity, higher = more binding, comparable within an allelic series)
AAGTGCCT	12.5 upbm affinity estimate (log intensity, higher = more binding, comparable within an allelic series)
CTAAGTAC	12.5 upbm affinity estimate (log intensity, higher = more binding, comparable within an allelic series)
AGCCCAGG	10.1 upbm affinity estimate (log intensity, higher = more binding, comparable within an allelic series)
AAGTGGCC	12.9 upbm affinity estimate (log intensity, higher = more binding, comparable within an allelic series)
ACTAAGTG	12.9 upbm affinity estimate (log intensity, higher = more binding, comparable within an allelic series)
GCGCGTCC	10.6 upbm affinity estimate (log intensity, higher = more binding, comparable within an allelic series)
GCACTTAC	12.7 upbm affinity estimate (log intensity, higher = more binding, comparable within an allelic series)
CTAAGTGC	13 upbm affinity estimate (log intensity, higher = more binding, comparable within an allelic series)
GAAGTGGA	12.5 upbm affinity estimate (log intensity, higher = more binding, comparable within an allelic series)
CACTTACC	12.7 upbm affinity estimate (log intensity, higher = more binding, comparable within an allelic series)
ACACTTAG	12.8 upbm affinity estimate (log intensity, higher = more binding, comparable within an allelic series)

What follows are sequences tested against NKX2-5 (Homo sapiens, UniProt P52952 125-210) (assay: PBM; 200 nM protein, PBS). Settings: dsDNA, one strand shown.
Sequence of NKX2-5 (P52952 125-210): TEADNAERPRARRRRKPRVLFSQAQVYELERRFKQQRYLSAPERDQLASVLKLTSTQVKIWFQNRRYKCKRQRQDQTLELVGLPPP

Sequence	binding signal
AAGTGGGT	12.3 upbm affinity estimate (log intensity, higher = more binding, comparable within an allelic series)
AAGTGGCG	12.2 upbm affinity estimate (log intensity, higher = more binding, comparable within an allelic series)
TAAGTGCA	12.4 upbm affinity estimate (log intensity, higher = more binding, comparable within an allelic series)
CCACGGCG	8.47 upbm affinity estimate (log intensity, higher = more binding, comparable within an allelic series)
CCTCCGGA	8.86 upbm affinity estimate (log intensity, higher = more binding, comparable within an allelic series)
CGTCGGTC	8.91 upbm affinity estimate (log intensity, higher = more binding, comparable within an allelic series)
CACACTTA	12.4 upbm affinity estimate (log intensity, higher = more binding, comparable within an allelic series)
AAGTGGGC	12.3 upbm affinity estimate (log intensity, higher = more binding, comparable within an allelic series)
AGTCCTTA	11.2 upbm affinity estimate (log intensity, higher = more binding, comparable within an allelic series)
CACTTAGG	12.5 upbm affinity estimate (log intensity, higher = more binding, comparable within an allelic series)
AAGTGCCT	12.3 upbm affinity estimate (log intensity, higher = more binding, comparable within an allelic series)
CTAAGTAC	12.2 upbm affinity estimate (log intensity, higher = more binding, comparable within an allelic series)
ACAATTAC	11 upbm affinity estimate (log intensity, higher = more binding, comparable within an allelic series)
CTGGCCGA	8.74 upbm affinity estimate (log intensity, higher = more binding, comparable within an allelic series)
AGCCCAGG	8.63 upbm affinity estimate (log intensity, higher = more binding, comparable within an allelic series)
CACTTGTA	12.3 upbm affinity estimate (log intensity, higher = more binding, comparable within an allelic series)
CCGACGCA	8.7 upbm affinity estimate (log intensity, higher = more binding, comparable within an allelic series)
CGACTGGC	8.72 upbm affinity estimate (log intensity, higher = more binding, comparable within an allelic series)
CAAGTGGG	12.3 upbm affinity estimate (log intensity, higher = more binding, comparable within an allelic series)

Sequence	binding signal
ACACGTGT	9.25 upbm affinity estimate (log intensity, higher = more binding, comparable within an allelic series)
AGCACTTG	12.3 upbm affinity estimate (log intensity, higher = more binding, comparable within an allelic series)
CGGTGGAG	9.08 upbm affinity estimate (log intensity, higher = more binding, comparable within an allelic series)
AAGTGGCC	12.4 upbm affinity estimate (log intensity, higher = more binding, comparable within an allelic series)
ACTAAGTG	12.3 upbm affinity estimate (log intensity, higher = more binding, comparable within an allelic series)
GCGCGTCC	8.91 upbm affinity estimate (log intensity, higher = more binding, comparable within an allelic series)
GCGGCCAC	8.78 upbm affinity estimate (log intensity, higher = more binding, comparable within an allelic series)
GTCCCAGA	8.98 upbm affinity estimate (log intensity, higher = more binding, comparable within an allelic series)
CAGCGTCC	8.65 upbm affinity estimate (log intensity, higher = more binding, comparable within an allelic series)
CTAAGTGC	12.7 upbm affinity estimate (log intensity, higher = more binding, comparable within an allelic series)
CGTTCCGC	8.75 upbm affinity estimate (log intensity, higher = more binding, comparable within an allelic series)
GAAGTGGA	11.8 upbm affinity estimate (log intensity, higher = more binding, comparable within an allelic series)
CCAGCAGC	8.73 upbm affinity estimate (log intensity, higher = more binding, comparable within an allelic series)
CCAGCAGG	8.77 upbm affinity estimate (log intensity, higher = more binding, comparable within an allelic series)
CGACCTCG	9.16 upbm affinity estimate (log intensity, higher = more binding, comparable within an allelic series)
CACTTACC	12.3 upbm affinity estimate (log intensity, higher = more binding, comparable within an allelic series)
ACACTTAG	12.5 upbm affinity estimate (log intensity, higher = more binding, comparable within an allelic series)
CAGGTCGC	9.21 upbm affinity estimate (log intensity, higher = more binding, comparable within an allelic series)

The sequences below were run against NKX3-2 (Homo sapiens, UniProt P78367 192-278) (assay: PBM; 200 nM protein, PBS). Settings: dsDNA, one strand shown.
Sequence of NKX3-2 (Homo sapiens, UniProt P78367 192-278) (P78367 192-278): as the sequence (P78367 192-278 P234S) above, with S43P counted along it

Sequence	binding signal
AAGTGGGT	12.8 upbm affinity estimate (log intensity, higher = more binding, comparable within an allelic series)
AAGTGGCG	12.8 upbm affinity estimate (log intensity, higher = more binding, comparable within an allelic series)
TAAGTGCA	12.9 upbm affinity estimate (log intensity, higher = more binding, comparable within an allelic series)
CACACTTA	12.7 upbm affinity estimate (log intensity, higher = more binding, comparable within an allelic series)
AAGTGGGC	12.9 upbm affinity estimate (log intensity, higher = more binding, comparable within an allelic series)
CACTTAGG	13 upbm affinity estimate (log intensity, higher = more binding, comparable within an allelic series)
AAGTGCCT	12.6 upbm affinity estimate (log intensity, higher = more binding, comparable within an allelic series)
CTAAGTAC	12.6 upbm affinity estimate (log intensity, higher = more binding, comparable within an allelic series)
AGCCCAGG	10.1 upbm affinity estimate (log intensity, higher = more binding, comparable within an allelic series)
AAGTGGCC	13.1 upbm affinity estimate (log intensity, higher = more binding, comparable within an allelic series)
ACTAAGTG	12.9 upbm affinity estimate (log intensity, higher = more binding, comparable within an allelic series)
GCGCGTCC	10.6 upbm affinity estimate (log intensity, higher = more binding, comparable within an allelic series)
GCACTTAC	12.8 upbm affinity estimate (log intensity, higher = more binding, comparable within an allelic series)
CTAAGTGC	13 upbm affinity estimate (log intensity, higher = more binding, comparable within an allelic series)
GAAGTGGA	12.6 upbm affinity estimate (log intensity, higher = more binding, comparable within an allelic series)
CACTTACC	12.8 upbm affinity estimate (log intensity, higher = more binding, comparable within an allelic series)
ACACTTAG	12.8 upbm affinity estimate (log intensity, higher = more binding, comparable within an allelic series)
